Assay outcomes as filed in PubChem BioAssay.
An excerpt weighted towards active compounds, which were near 5.8% of everything screened.
SW480 rerep: A quantitative high throughput screen for small molecules that induce DNA re-replication in SW480 colon adenocarcinoma cells; SW480 DNA re-replication, Hoechst DNA content imaging, 48 h; Potency, µM (series often up to 46.1 µM), inactives show top-dose re-replication activation, actives largely listed as activators; hit rate 1.8% among 340,000; AID 624297, 2012; further: % of control where 0% means no effect; nearly all actives have a fitted effect of over 55% in size
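Image-based read-out: total Hoechst fluorescence of nuclei (405 nm excitation, 500-530 nm emission), with hits raising the fraction of high-intensity nuclei. SW480 colon cells incubated 48 hr with compounds at 37 C.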
ALOX12 inh: Primary qHTS assay for inhibitors of human arachidonate 12S-lipoxygenase (ALOX12): Round 2; purified 12hLO, xylenol orange hydroperoxide absorbance; Potency, µM (top dose mostly 108 µM), for the others: at the top dose activity change, negative = inhibition, hits mostly inhibitors; hit rate 1.1% among 580,000; AID 1671190, 2021; further: on the % scale 0 is the no-effect control and ±100 the full control effect
Target sequence (P18054 whole entry, looked up): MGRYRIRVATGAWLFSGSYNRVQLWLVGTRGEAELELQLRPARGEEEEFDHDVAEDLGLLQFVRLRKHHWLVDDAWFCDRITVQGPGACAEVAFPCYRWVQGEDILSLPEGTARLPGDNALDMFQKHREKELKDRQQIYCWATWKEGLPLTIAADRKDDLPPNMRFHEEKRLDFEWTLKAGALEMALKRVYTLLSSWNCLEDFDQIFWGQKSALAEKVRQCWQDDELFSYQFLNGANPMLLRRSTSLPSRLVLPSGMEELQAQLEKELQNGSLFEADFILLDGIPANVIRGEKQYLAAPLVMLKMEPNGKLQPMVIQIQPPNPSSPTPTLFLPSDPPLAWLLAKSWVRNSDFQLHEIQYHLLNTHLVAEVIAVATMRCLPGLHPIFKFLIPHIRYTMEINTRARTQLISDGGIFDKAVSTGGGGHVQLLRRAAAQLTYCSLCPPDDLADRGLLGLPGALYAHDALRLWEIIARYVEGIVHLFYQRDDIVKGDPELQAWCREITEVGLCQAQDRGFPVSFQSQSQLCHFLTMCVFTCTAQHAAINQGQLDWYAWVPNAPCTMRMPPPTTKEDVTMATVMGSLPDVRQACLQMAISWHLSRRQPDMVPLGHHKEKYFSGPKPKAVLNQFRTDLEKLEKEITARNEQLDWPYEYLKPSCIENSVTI
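Purified human 12hLO at 150 nM in 25 mM Hepes, 0.01% Triton X-100, pH 7.0, preincubated 15 min at room temperature with compound. Reaction started with 40 uM arachidonic acid, 30 min at room temperature. Hydroperoxide measured by Fe-xylenol orange, 573/405 nm absorbance ratio.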
PINK1 modulator: A Quantitative High throughput Screen to Identify Chemical Modulators of PINK1 Expression; PINK1 immunofluorescence, high-content cytometry, 24 h; Potency, µM (top dose mostly 76.6 µM), for inactives: at the top dose activation (PINK1 increase), actives largely listed as activators; hit rate 0.2% among 410,000; AID 624263, 2012; active means well fitted activation curve with a large enough effect; inconclusive means small, poorly fitted or top-dose-only effect; cell line not stated here; further: % of control where 0% means no effect; nearly all actives have a fitted effect of over 65% in size
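Stable cell line treated 24 h with compounds at 5 concentrations (CCCP controls), then fixed and immunostained for PINK1 plus nuclear and cell stains; PINK1 immunofluorescence quantified by laser-scanning microplate cytometry.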
KB-3-1 cytotox: qHTS assay for MDR1-selective chemotherapeutics: Primary screen using the parental adenocarcinoma cell KB-3-1. AID 1347075, 2019. Potency, µM (doses to about 46.1 µM), most hits filed as cytotoxic. hit rate 1.4% among 400,000. KB-3-1 viability, CellTiter-Glo ATP luminescence, 72 h; further: on the % scale 0 is the no-effect control and ±100 the full control effect; nearly all actives have a fitted effect of over 60% in size
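Luminescent ATP read-out (CellTiter-Glo) measures survival of drug-naive KB-3-1 cells after 72 h compound exposure at 37 °C. Titration series was screened from lowest to highest concentration, with DMSO vehicle plates as background controls.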
KB-V1 cytotox: qHTS assay for MDR1-selective chemotherapeutics: Primary screen using the drug-selected MDR subline cells KB-V1 | KB-V1 MDR cells viability, CellTiter-Glo, 72 h | Potency, µM (series often up to 46.1 µM), usual class: cytotoxic | hit rate 3.4% among 400,000; further: on the % scale 0 is the no-effect control and ±100 the full control effect; nearly all actives have a fitted effect of over 60% in size
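KB-V1, DMEM (no phenol red) + 10% FBS; cpd pin-transferred, titration series; 72 h, 37 degrees C; CellTiter-Glo, luminescence. Data normalized, curve-fit.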
MCF10A rereplic: A quantitative high throughput screen for small molecules that induce DNA re-replication in MCF 10a normal breast cells. Potency, µM (series often up to 46.1 µM), inactives show top-dose activity, positive = re-replication, actives largely listed as activators. hit rate 2.9% among 350,000. MCF 10A DNA re-replication, Hoechst nuclear intensity, 48 h; further: % of control where 0% means no effect; nearly all actives have a fitted effect of over 50% in size
* = called active by the depositor; i = inactive; ? = inconclusive; · = no result given; ! = not confirmed by another sample; [ ] = another dose, or the depositor's remark. Unless noted, the call rests on the fitted dose curve; in most records, active means well fitted curve in the direction sought with a large enough effect; inconclusive means small, poorly fitted or top-dose-only effect, or another doubt; inactive means no such curve, though single readings can be large; an effect the other way counts as inactive or inconclusive. Potency means the concentration at half of the fitted maximal effect.

SMILES	SW480 rerep	ALOX12 inh	PINK1 modulator	KB-3-1 cytotox	KB-V1 cytotox	MCF10A rereplic
CN=c1scc(-c2ccccc2F)n1/N=C/c1ccc(O)c(O)c1O	?	35µM*	3%	?	i	9%
CNc1nc(-c2ccccc2Cl)nc2ccccc12	·	-27%	0%	·	·	·
CCCCOc1ccc(Cc2c(Cl)nc(SC)nc2N2CCOCC2)cc1	4%	18%	3%	i	21µM*	15%
Cc1ccc(C23CC4CC(CC(Cl)(C4)C2)C3)cc1[N+](=O)[O-]	·	-5%	·	·	·	·
Cc1nc(-c2cccs2)c(CC(=O)N2CCN(c3cccc(Cl)c3)CC2)s1	·	2%	·	·	·	·
Cc1cc(C)cc(N(C(=O)C23CC4CC(CC(C4)C2)C3)C2C=CS(=O)(=O)C2)c1 (configuration not stated)	·	-26%	·	·	·	·
CSCCC(NS(=O)(=O)c1cccs1)C(=O)NCc1ccc(C)cc1 (configuration not stated)	0.16µM*	-16%	-1%	i	?	3%
Cc1ccc(N2C(=O)C3C4C=CC(CNC(=S)N5CCN(c6cccc(C)c6)C(C)C5)(O4)C3C2=O)cc1 (configuration not stated)	10µM*	-23%	15%	?	?	21µM*
O=C(COC(=O)c1cc([N+](=O)[O-])ccc1NCCO)c1ccccc1	?	-27%	-1%	?	21µM*	-1%
CC(CCc1ccco1)NC(=O)c1ccc(Cl)c(S(=O)(=O)NC2CC2)c1 (configuration not stated)	·	-22%	·	·	·	·
CC1=NN(c2nc(-c3ccccc3)cs2)C(=O)C1	-3%	228%[57.4 µM]	-1%	i	i	?
COc1ccc(OC)c(-c2csc(N(Cc3ccco3)C(=O)c3ccco3)n2)c1	1%	1%	5%	i	i	?
Cc1ccc(-c2csc(=Nc3ccccc3)n2CCCO)cc1	·	45µM*	6%	i	i	·
O=C(Nc1ccc(-n2cccn2)c(F)c1)C1CCCN1C(=O)c1ccco1 (configuration not stated)	·	16%	·	·	·	·
COc1ccc(/C=C/C(=O)c2ccc(OC)cc2OC)cc1	21µM*	-5%	-1%	?	?	24µM*
CCCc1cc(-c2n[nH]c(C)c2-c2ccc(C(=O)OCC)o2)c(O)cc1O	1%	?	10%[38.3 µM]	i	i	0%
O=c1oc(-c2ccc(F)cc2)nn1CC(O)COc1ccc(-c2ccccc2)cc1 (configuration not stated)	·	-5%	·	·	·	·
COc1ccc(CCCc2nnc(SCC(=O)Nc3ccc(C)cc3)o2)cc1C	·	18µM*!	2%	i	i	·
Cc1cc(C)c2[nH]c(=O)c(CN(CC3CCCO3)C(=S)Nc3ccccc3)cc2c1 (configuration not stated)	-2%	-7%	?	i	i	5%
Cc1ncc(CO)c(/C=N/NC(=S)Nc2ccc(C(C)C)cc2)c1O	2.9µM*	0%	0%	?	i	20%
COC(=O)CSc1nnc(-c2ccccn2)n1Cc1ccco1	-3%	-12%	0%	i	i	0%
COc1cccc(-c2noc(CCCC(=O)NC3CCCC3)n2)c1	21µM*	-19%	-1%	i	i	-1%
COc1ccccc1NS(=O)(=O)c1ccc(NC(=O)Cc2cccs2)cc1	-12%	-4%	1%	i	21µM*	7%
Cc1ccccc1NC(=O)c1ccc([N+](=O)[O-])o1	?	-10%	1%	i	i	15µM*
CC(C)S(=O)(=O)N1CC(Oc2ccc(-c3noc(C4CCOCC4)n3)cc2)C1	·	60%	·	·	·	·
SMILES	SW480 rerep	ALOX12 inh	PINK1 modulator	KB-3-1 cytotox	KB-V1 cytotox	MCF10A rereplic
CC1CC(C)(C)NC(=S)N1CCCC(=O)Nc1ccc(Br)cc1 (configuration not stated)	-8%	?	-1%	i	23µM*	3%
CC(C)Cc1nc(NCC2CCCO2)c(C#N)c2c1CCCC2 (configuration not stated)	·	4%	·	·	·	·
Cc1cc(C)cc(-n2c(C)cc(/C=C3\C(=N)N4N=C(CC(C)C)SC4=NC3=O)c2C)c1	2%	-17%	1%	?	21µM*	18µM*
N#CC(=C1C=CC(=NO)C(Cl)=C1)c1ccccc1	·	?	4%	6.5µM*	?	·
CSc1ccc2cc(CN(C)CCO)c(-c3ccc(Cl)cc3)nc2c1	·	18%	·	·	·	·
COc1ccc(C(=O)NC(=S)Nc2ccc(N3CCOCC3)cc2)cc1Cl	?	16µM*	1%	i	?	?
Cc1ccc(N(Cc2cc3cccc(C)c3[nH]c2=O)S(=O)(=O)c2ccccc2)c(C)c1	-1%	·	10%	i	i	1%
COC(=O)c1ccc2nc(C[C@@H]3C[C@@H](C(C)C)[C@H](CNC(=O)N4CCOCC4)C=C3C)[nH]c2c1	·	131%	·	·	·	·
CSc1nc2cc(Oc3cccc(Cl)c3Cl)c(Cl)cc2[nH]1	10%	-6%	?	i	i	9.2µM*
Cc1cccc2cc(CN(CCN(C)C)C(=S)Nc3ccccc3)c(=O)[nH]c12	?	1%	1%	i	23µM*	8%
Cc1ccc(S(=O)(=O)Cc2ccc(C(=O)N3CCN(c4cccc(C)c4C)CC3)o2)cc1	2.6µM*	2%[57.4 µM]	4%	i	2.9µM*!	?
O=C(c1cc(N2C(=O)C3C4CCC(C4)C3C2=O)ccc1Cl)N1CCN(c2ccccc2)CC1 (configuration not stated)	?	-1%	8%	i	3.3µM*	-36%
Oc1ccc(C[C@H]2CNC(=S)N2CC2CCCN2C[C@H](Cc2ccc(O)cc2)N2C[C@H](Cc3ccccc3)N(CCc3ccccc3)C2=S)cc1 (some centres not stated)	?	-5%	3%	23µM*	i	19%
COc1ccc(C2c3ccc4ccccc4c3Oc3ncn(CCCO)c(=N)c32)cc1OC (configuration not stated)	18µM*	-4%	1%	?	?	18µM*
Cc1ccc(/C=C/C(=O)c2ccccc(=O)c2O)c(C)c1	?	32µM*	-1%	16µM*	8.2µM*	?
COc1cccc(-n2c(C)cc(/C=C3\C(=N)N4N=C(CC(=O)N5CCOCC5)SC4=NC3=O)c2C)c1	18%	-2%	0%	i	i	4%
Cc1ccccc1N(C(=O)c1snc(C(N)=O)c1N)C(C(=O)NC1CCCCC1)c1ccc(O)cc1 (configuration not stated)	16µM*	?	-3%	?	i	?
